From PubChem BioAssay (NCI)
This is part of a sample that, as a whole, favours compounds with a hit. Of some 83,000 tested, about 20% had one in any assay.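 Treatment: one concentration, 48 hours, 96-well format. Scoring: percent growth, with anything below 10 considered active.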 Unmarked numbers belong to inactive results. The source made the active and inactive calls.

Legend:
Experiment in all cases: NCI-60 one-dose screen, 48 h (100 = growth as untreated, 0 = no growth, -100 = all killed)
Settings in all cases: 10 µM unless noted
NCI-H23 lung = tested on: NCI-H23 lung
NCI-H226 lung = tested on: NCI-H226 lung
NCI-H322M lung = tested on: NCI-H322M lung
HOP-62 NSCLC = tested on: HOP-62 NSCLC
NCI-H460 lung = tested on: NCI-H460 lung
NCI-H522 lung = tested on: NCI-H522 lung
A549/ATCC NSCLC = tested on: A549/ATCC NSCLC
786-0 renal = tested on: 786-0 renal
COLO 205 colon = tested on: COLO 205 colon
DU-145 prostate = tested on: DU-145 prostate
K-562 leukemia = tested on: K-562 leukemia
MALME-3M melanoma = tested on: MALME-3M melanoma
MDA-MB-231 breast = tested on: MDA-MB-231 breast
RXF 393 renal = tested on: RXF 393 renal
SF-268 CNS = tested on: SF-268 CNS
SF-295 CNS = tested on: SF-295 CNS
SF-539 CNS = tested on: SF-539 CNS
UACC-257 melanoma = tested on: UACC-257 melanoma
M14 melanoma = tested on: M14 melanoma
HCT-15 colon = tested on: HCT-15 colon

Row | SMILES | growth (NCI-H23 lung) | growth (NCI-H226 lung) | growth (NCI-H322M lung) | growth (HOP-62 NSCLC) | growth (NCI-H460 lung) | growth (NCI-H522 lung) | growth (A549/ATCC NSCLC) | growth (786-0 renal) | growth (COLO 205 colon) | growth (DU-145 prostate) | growth (K-562 leukemia) | growth (MALME-3M melanoma) | growth (MDA-MB-231 breast) | growth (RXF 393 renal) | growth (SF-268 CNS) | growth (SF-295 CNS) | growth (SF-539 CNS) | growth (UACC-257 melanoma) | growth (M14 melanoma) | growth (HCT-15 colon)
1 | c1ccc(N2CCN(c3nncc4ccccc34)CC2)nc1 | 105% | 98.1% | 114% | 102% | 108% | 99.4% | 100% | 104% | 106% | 99% | 106% | 109% | 108% | 108% | 103% | 107% | 113% | 99% | 102% | 108%
2 | C[n+]1c2ccccc2c(Nc2ccc(N3CCCCC3)cc2)c2[nH]c3ccccc3c21 | -76.3% (active) | -56.5% (active) | -95.2% (active) | -93.8% (active) | -84.1% (active) | -96.5% (active) | -88% (active) | -98.5% (active) | -87% (active) | -95.7% (active) | -74% (active) | -77.8% (active) | -91.1% (active) | -96.5% (active) | -93.4% (active) | -85.7% (active) | -99.1% (active) | -98.7% (active) | -97.3% (active) | -78.8% (active)
3 | O=C(/C=C/c1cccnc1)/C=C/c1cccnc1 | -5.04% (active) | 2.94% (active) | 122% | 98.9% | 18.5% | -91.2% (active) | 6.27% (active) | 5.1% (active) | -84.8% (active) | -29.6% (active) | -15.2% (active) | -8.19% (active) | 20.4% | -84.9% (active) | -64% (active) | 41.6% | -46.1% (active) | 31.2% | -47.3% (active) | -9.07% (active)
4 | Cc1cc(Cl)ccc1Nc1nc(C(F)(F)F)ccc1C(=O)NCC(=O)N/N=C/c1c(Cl)cccc1Cl | 74.6% | 89.5% | 80.9% | 102% | 80.7% | 75.8% | 44.9% | 94.9% | 87.3% | 49.9% | 50.2% | 92.2% | 61.6% | 107% | 31% | 54.2% | 79.4% | 149% | 75.8% | 60.8%
5 | COc1cccc(-c2nnc(N)o2)c1 | 101% | 103% | 99.5% | 102% | 107% | 96.8% | 102% | 100% | 117% | 107% | 98.1% | 106% | 124% | 94.6% | 111% | 113% | 111% | 92.7% | 91.1% | 106%
6 | CCCCc1nc(Cl)c(CO)n1Cc1ccc(-c2ccccc2-c2nn[nH]n2)cc1 | 106% | 99.3% | 97.1% | 97.7% | 108% | 92.8% | 105% | 106% | 96.6% | 110% | 105% | 101% | 99.1% | 105% | 115% | 99.9% | 100% | 104% | 101% | 106%
7 | Cc1ccc(C(O)C2=CC(=O)c3ccccc3C2=O)cc1 (stereo not given) | 89.2% | 94.9% | 99.3% | 104% | 98.4% | 95.7% | 102% | 110% | 107% | 111% | 112% | 107% | 71.1% | 109% | 107% | 97.6% | 95.3% | 102% | 95.7% | 93.3%
8 | COc1ccc(C(=O)Nc2nc(-c3ccc(Cl)cc3)cs2)cc1 | 114% | 95.6% | 86.8% | 90.8% | 105% | 105% | 100% | 108% | 102% | 111% | 104% | 111% | 105% | 97.1% | 105% | 97.5% | 93% | 98.5% | 113% | 94.9%
9 | N#Cc1c(N)[nH]c(S)c1C#N | 105% | 97.5% | 108% | 100% | 107% | 97.4% | 90.9% | 107% | 120% | 112% | 100% | 107% | 99.3% | 113% | 108% | 87.7% | 97.9% | 99.9% | 100% | 100%
10 | COc1ccc2c(c1)C(=O)c1c-2c(=O)n(CCCCCCC(=O)NO)c2ccccc12 | -41.9% (active) | 1.93% (active) | -3.32% (active) | -3.67% (active) | 3.19% (active) | 4.79% (active) | -10.4% (active) | -3.09% (active) | -39.3% (active) | 9.94% (active) | 8.79% (active) | -23.1% (active) | -5.72% (active) | -60.9% (active) | 10.1% | -33.7% (active) | 7.21% (active) | -6.3% (active) | -0.387% (active) | 13.3%
11 | CCCCCCCCCCSc1ncnc2nc[nH]c12 | 36.8% | 67.4% | 88.5% | 86.3% | 65.8% | 57.1% | 58.5% | 71.3% | 113% | 75% | 48.5% | 102% | 75.3% | 89.5% | 83.7% | 68.7% | 86.8% | 48.5% | 94% | 82.4%
12 | CC(=O)c1cc(C(=O)c2ccc3c(c2)Sc2ccccc2N3)c2c(C)cc(C)cn12 | 26.7% | 30% | 44.9% | 20.8% | 0.69% (active) | -31.2% (active) | 3.95% (active) | 4% (active) | -37.4% (active) | 2.22% (active) | 4.47% (active) | 69.6% | -13.5% (active) | 34.3% | 11.9% | -1.02% (active) | -2.53% (active) | 26.9% | 9.62% (active) | 15%
13 | O=C(O)c1ccc(NC(=O)c2cccc(Nc3ccnc(C(F)(F)F)c3)c2)cc1 | 102% | 99.8% | 101% | 107% | 107% | 87% | 106% | 97.9% | 112% | 116% | 105% | 93.5% | 110% | 103% | 104% | 88.8% | 106% | 98.7% | 95.6% | 96.5%
14 | COc1ccc(Cn2cc3c(c2-c2ccccc2)CCc2cncnc2-3)cc1 | 69.9% | 72.1% | 110% | 61.1% | 27% | 26.1% | 46.6% | 57.3% | 45.5% | 72.9% | 22.1% | 26.9% | 50% | 55.3% | 63.1% | 24.3% | 59.7% | 74.9% | 24.5% | 45.3%
15 | COc1ccc(Cn2c(NCCCN(C)C)nc(=O)n(Cc3ccc(F)cc3)c2=O)cc1 | 103% | 90.7% | 83% | 93.5% | 108% | 95% | 110% | 89.3% | 94.8% | 99.4% | 87.9% | 87.9% | 81.4% | 83.7% | 83.7% | 96.2% | 108% | 92.4% | 97.9% | 107%
16 | CCCc1cc(=O)n2c(C(=O)Nc3ccccc3OC)c(C(=O)Nc3ccc(F)cc3)sc2n1 | 63% [30 µM] | 62.3% [30 µM] | 57.9% [30 µM] | -16.7% [30 µM] (active) | 44.6% [30 µM] | 46.7% [30 µM] | 16.1% [30 µM] | 36.2% [30 µM] | 72.5% [30 µM] | 53.9% [30 µM] | 3.51% [30 µM] (active) | 64.1% [30 µM] | 58.3% [30 µM] | -19.5% [30 µM] (active) | -16.3% [30 µM] (active) | -18.7% [30 µM] (active) | -47% [30 µM] (active) | 76.3% [30 µM] | 80.6% [30 µM] | 79% [30 µM]
